The structures appear in SMILES notation. About 4,600 (1.4%) of roughly 330,000 compounds were called active. For the sample, actives were picked, then their nearest neighbours and some compounds at random. Values without a mark were called inactive.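 The calls were made as follows: active = inhibition of 40% or more at the single tested concentration; inactive = the rest.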

What is called inhibition is the relative decrease from the control value, in per cent.

This test can be described thus: wild-type TIM10 yeast growth inhibition – luminescence, uHTS, counter-screen for tim10-1 yeast inhibitor project, primary screen (AID 463195).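 Also: wild-type TIM10 isogenic control strain grown at permissive 25 °C; 0% = DMSO yeast wells and 100% = minimal medium wells without yeast.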 To be noted: S. cerevisiae TIM10 strain growth, BacTiter-Glo luminescence, 24 h; at 10 µM; active compounds read high. (Counterscreens check selectivity or assay interference.)
Consider `C=CCn1c(C2CC(=O)N(c3ccc(C)cc3)C2)nc2ccccc21` (centres undefined), for which the inhibition was 0.772%.

Take `CC(=O)Nc1ccc(S(=O)(=O)NCC(=O)OCc2cc(=O)oc3ccc4ccccc4c23)cc1`: the inhibition is 6.88%.

On to `CSc1ccccc1NC(=O)COC(=O)CCCOc1ccc(C)cc1`, for which the inhibition was -8.29%.

Consider `Cc1ccc(N(CC(O)CN2CCCC2)S(=O)(=O)c2ccccc2)cc1` (centres undefined), for which the inhibition is -2.21%.

With `CCc1ccc(-n2c(=S)sc3c(=O)n(-c4ccccc4OC)c(=S)[nH]c32)cc1`, the inhibition is -1.05%.

Turning to `O=c1oc2ccccc2cc1-c1csc(Nc2ccc(O)cc2)n1`, the inhibition is 43.9% (active).

For `COc1ccc(S(=O)(=O)Nc2cc(C)on2)cc1NC(C)=O`, the inhibition was 12%.

Consider `CS(=O)(=O)c1sc2nc(-c3ccccc3)cc(-c3ccccc3)c2c1N`, for which the inhibition was 46.7% (active).

For the compound `CC(C)(C)c1nnc(NC(=O)C2c3ccccc3Oc3ccccc32)s1`, the inhibition was 29.5%.

Consider `CN(c1ccc(OCC(=O)NC2=NCCS2)cc1)S(=O)(=O)c1ccc(F)cc1`, for which the inhibition was -18.2%.

For `O=C(Nc1nnc(CCOCCOCCc2nnc(NC(=O)c3ccco3)s2)s1)c1ccco1`, the inhibition is -7.13%.

`C=CC[C@H](CC(=O)OC(C)(C)C)C(=O)OC[C@H]1CCCN1C(=O)[C@H](CC=C)CC(=O)N(CCO)Cc1ccccc1`: the inhibition is 4.94%.

`COc1ccc(C(=O)O/N=C(\N)Cc2ccc(Cl)cc2Cl)cc1OC`: the inhibition is 85.8% (active).

As for `O=[N+]([O-])c1ccc(C=Nc2ccc(Cl)cc2Cl)s1`, the inhibition was 71.2% (active).

Take `COCCOC(=O)C1=C(C)N=c2s/c(=C\c3cccs3)c(=O)n2C1c1cccs1` (centres undefined): the inhibition was 21.4%.

With `O=C(OCC(=O)N1CCN(c2ccccc2)CC1)c1ccc([N+](=O)[O-])s1`, the inhibition is -16.2%.

On to `COc1cccc(NC(=O)COC(=O)CCOc2ccccc2OC)c1`, for which the inhibition is 30%.

As for `Cc1cccc(/C(N)=N/OC(=O)c2ccccc2Cl)c1`, the inhibition was 71.3% (active).

On to `CCCC(=O)n1nc(NCc2ccc(OC)cc2)nc1NCc1ccc(OC)cc1`, for which the inhibition was -4.33%.

Consider `CN(CC(=O)Nc1ccc(OC(F)F)cc1)S(=O)(=O)/C=C/c1ccccc1`, for which the inhibition is 15.2%.

As for `O=C(Nc1cccc(Cl)c1)C1CCCN(c2cnccn2)C1` (centres undefined), the inhibition was 42.8% (active).

With `O=C(Nc1ccncc1)c1cc2ccccc2o1`, the inhibition was -3.62%.

For the compound `CC1=C/C(=N\OS(=O)(=O)c2ccccc2)C=CC1=O`, the inhibition was 69.4% (active).

Turning to `COc1cc(NC(=O)c2ccc3c(c2)OCO3)ccc1NC(=O)c1cccs1`, the inhibition was 11%.

As for `COc1ccc(C(=O)CCC(=O)Nc2ccc(Cl)cc2)cc1`, the inhibition is -25.2%.

On to `Cc1cc(C)nc(NS(=O)(=O)c2ccc(N/C=C\C(=O)c3cccs3)cc2)n1`, for which the inhibition is -1.27%.

For the compound `COc1cccc(N(CC(=O)NCCSc2ccccn2)S(C)(=O)=O)c1`, the inhibition was -1.16%.

For `CCn1nc(C)c(CNC(=O)C2CCC(=O)N(Cc3cccc(F)c3)C2)c1C` (centres undefined), the inhibition is -0.612%.

In the case of `Cc1ccc(S(=O)(=O)/N=C(/NC(=S)Nc2c(C)n(C)n(-c3ccccc3)c2=O)c2ccccc2)cc1`, the inhibition is 2.05%.

For the compound `N/C(=N\OC(=O)Nc1ccc(Cl)c(Cl)c1)c1ncc(C(F)(F)F)cc1Cl`, the inhibition was 71.5% (active).

Take `Cn1c(-c2sccc2OCc2cccc(C(F)(F)F)c2)n[nH]c1=S`: the inhibition was 42.2% (active).

`c1ccc(-c2nccc(-c3ccc(-n4cnc5ccccc54)cc3)n2)nc1`: the inhibition is 46% (active).

In the case of `CCC(CC)C(=O)Nc1c2c(nn1-c1ccc(C)cc1)CS(=O)(=O)C2`, the inhibition was 4.97%.

As to `Cc1cccc(-n2c(C)cc(/C=N/NC(N)=S)c2C)c1`, the inhibition is -24.1%.

Take `NC(=O)c1cc(S(=O)(=O)N2CCCC2)ccc1OCc1ccc(F)cc1`: the inhibition was -5.53%.

On to `CCOC(=O)C1CN(S(=O)(=O)c2ccc(OC)cc2)c2cc(Cl)ccc2O1` (centres undefined), for which the inhibition was 15.1%.

Turning to `Cc1cccc(N(C(=O)c2ccc(CN3CCOCC3)o2)C(C(=O)NC2CCCCC2)c2ccc(F)cc2)c1` (centres undefined), the inhibition was -2.65%.

With `CNC(=S)NNC(=O)c1oc2nc(-c3ccccc3)cc(-c3ccco3)c2c1N`, the inhibition was 2.74%.

Regarding `CCCCC1(C(=O)OCC)NC(c2ccc(O)cc2)C2C(=O)N(c3ccccc3)C(=O)C21` (centres undefined), the inhibition was 58.8% (active).

Turning to `Cc1ccccc1S(=O)(=O)Cc1ccc(C(=O)NCCN2CCCCC2C)o1` (centres undefined), the inhibition was -4.28%.

Consider `O=C1CCN(C(=O)Nc2ccccc2)N1`, for which the inhibition is -12.2%.

`CC/S(CC1CC1(Cl)Cl)=N\S(=O)(=O)c1ccc(C)cc1` (centres undefined): the inhibition was 0.564%.

As to `COc1ccc(CNC(=O)C2CCN(C(=O)c3ccco3)CC2)cc1`, the inhibition is 6.55%.

For `CCn1c(C)cc(=O)cc1-c1ccc(Cl)cc1`, the inhibition was -2.03%.

`O=C(Oc1ccc([N+](=O)[O-])cc1)c1ccc2ccccc2n1`: the inhibition was 40.4% (active).

On to `Cc1ccccc1N1CCN(C2CCCN(C(=O)c3ocnc3C)C2)CC1` (centres undefined), for which the inhibition is -0.332%.

For the compound `Cc1nn(-c2ncc(C(F)(F)F)cc2Cl)c(=O)n1-c1ccccc1`, the inhibition was 10.6%.

With `Cc1ccc(NC(=O)c2ccc(Oc3ncccn3)cc2)cc1`, the inhibition was 9.43%.

Regarding `Cn1cnc([N+](=O)[O-])c1Sc1ccccc1`, the inhibition was 21.8%.

In the case of `O=C(Cn1c(N2CCN(C/C=C/c3ccccc3)CC2)nc2ccccc21)c1ccccc1`, the inhibition is 30.9%.

For the compound `Cc1[nH]c(=O)c(C(=O)/C=C/c2ccccc2)c2c1CCCC2`, the inhibition is 45% (active).

In the case of `CCn1c(=O)c2ccccc2n(CC(=O)N2CCCc3ccccc32)c1=O`, the inhibition was -2.71%.

As to `COc1ccc(CN2CCNC(=O)C2CC(=O)N(C)Cc2ccccn2)cc1OC` (centres undefined), the inhibition was 10.2%.

On to `Cn1c(-c2sc3cc(C(F)(F)F)cnc3c2-c2ccccc2)n[nH]c1=S`, for which the inhibition is -3.83%.

Consider `Cc1ccc(Cl)cc1NC(=O)C1CCCN(c2cnccn2)C1` (centres undefined), for which the inhibition was 5.02%.

Turning to `C=C(C)c1cccc(C(C)(C)NC(=O)N2CCN(c3ncccn3)CC2)c1`, the inhibition was 3.72%.

With `O=C(Nc1nnc(SCc2c(Cl)cccc2Cl)s1)c1cccc([N+](=O)[O-])c1`, the inhibition is -29.2%.

Regarding `Cc1ccccc1OCC(=O)Nc1ccc(S(=O)(=O)N2CCOCC2)cc1`, the inhibition was 18.7%.

As to `c1ccc(-c2ccnc3nc(-n4cccc4)nn23)cc1`, the inhibition was 14.7%.

As to `CCc1c(C)[nH]c(=S)c(C#N)c1C`, the inhibition is 3.94%.

Regarding `O=C(NCc1ccc2c(c1)OCO2)c1sccc1Br`, the inhibition is 9.81%.

For the compound `COC(=O)CNC(=O)C(CCSC)NC(C)=O` (centres undefined), the inhibition is -26.2%.

For `O=S(=O)(ON(c1ccccc1)S(=O)(=O)c1ccccc1)c1ccccc1`, the inhibition is 45.9% (active).

On to `O=C(Nc1cccc(Cl)c1Cl)c1ccccc1NC(=O)C1CC=CCC1C(=O)O` (centres undefined), for which the inhibition was -0.652%.

With `CCN(CC)CCN(C(=O)c1ccc(N2C(=O)CCC2=O)cc1)c1nc2cc3c(cc2s1)OCO3`, the inhibition is -10.9%.

Turning to `N#C/C(=C\c1cccnc1)C(=O)Nc1ccc(SC(F)F)cc1`, the inhibition was 45.6% (active).

For the compound `Cn1cnnc1SCC(=O)Nc1ccc(N2CCOCC2)cc1`, the inhibition is -21.6%.

Consider `CCSc1ccccc1C(=O)NCc1ccc(OC)cc1`, for which the inhibition is -1.39%.

Turning to `CC(=O)Nc1ccc(S(=O)(=O)N(C)CC(=O)NCCC2=CCCCC2)cc1`, the inhibition is 3.82%.

Turning to `Cc1cc(=O)n2nc(N3CCCC(C(=O)N4CCN(C)CC4)C3)sc2n1` (centres undefined), the inhibition was 2.79%.

As for `COc1cc([N+](=O)[O-])ccc1NC(=O)COC(=O)CCOc1ccc(C)cc1`, the inhibition is 49% (active).

`CC1=C(C(=O)Nc2cc(C)ccn2)C(c2cnn(C)c2)C2=C(CC(c3ccccc3)CC2=O)N1` (centres undefined): the inhibition is 6.51%.

Turning to `CCc1cc2cc(OC)ccc2nc1SCC(=O)Nc1cc(OC)c(OC)cc1C(=O)O`, the inhibition is 11.1%.

For the compound `O=C(c1cc(COc2cccc(C(F)(F)F)c2)on1)N1CCSCC1`, the inhibition is 19.8%.

On to `Cc1cccc(C)c1NC(=O)N1CC(C)OC(C)C1` (centres undefined), for which the inhibition was -0.538%.

For `CCN(CC)P(=O)(Nc1ccc(SC(F)F)cc1)c1ccc(N(C)C)cc1NC(=O)c1ccco1` (centres undefined), the inhibition was 19%.

For `C/C=C/C(=O)OCC(=O)Nc1ccc(F)cc1Cl`, the inhibition was -3.48%.

With `CCOc1ccc(C(CC(=O)O)n2cnnn2)cc1OC` (centres undefined), the inhibition is -1.38%.

For `CCc1ccc(S(=O)(=O)Nc2cc3c(cc2N2CCCCC2)n(C)c(=O)c(=O)n3C)cc1`, the inhibition was 18%.

As for `COc1cccc(C(C(=O)NC2CCCC2)N(C(=O)c2ccco2)c2cccc(C(C)=O)c2)c1OC` (centres undefined), the inhibition was 11.8%.

For `CCn1c(/C=C/c2ccc([N+](=O)[O-])o2)nc2ccccc2c1=O`, the inhibition was 49.9% (active).

As for `Cc1ccc(Nc2nc(C)cc(C)c2C(N)=O)cc1`, the inhibition was 6.89%.

As for `COc1ccc2c(c1)O/C(=C\c1ccccc1O)C2=O`, the inhibition was 23.8%.

With `CC(C)C(NC(=O)C1CCC(C(C)(C)C)CC1)C(=O)NCCCN1CCCCC1` (centres undefined), the inhibition was 6.75%.

Turning to `O=c1ccc2cc(S(=O)(=O)Nc3ccccc3F)ccc2o1`, the inhibition was 4.92%.

Turning to `Cc1ccc(N2C(=O)C3C4C=CC(CC4)C3C2=O)cc1Cl` (centres undefined), the inhibition is 96.9% (active).

As to `CCN(CC)CCN(C(=O)c1ccc(S(=O)(=O)N2CCOCC2)cc1)c1nc2cc3c(cc2s1)OCCO3`, the inhibition was 41% (active).

Regarding `C/C(=N\NC(=O)C(N)=O)c1ccc2c(c1)OCCO2`, the inhibition was 9.07%.

With `Cc1ccccc1OCC(=O)Nc1ccc2c(c1)ncn2C`, the inhibition was 2.51%.

On to `O=C(Nc1cccc(S(=O)(=O)N2CCCC2)c1)c1cncc(Br)c1`, for which the inhibition is 97% (active).

Take `CCOc1ccccc1NC(=S)NC(=O)CCc1ccccc1`: the inhibition is 11.7%.

With `CN(c1cccc(NC(=O)c2ccc(CN3CCc4ccccc4C3)cc2)c1)S(C)(=O)=O`, the inhibition is -4.01%.

For the compound `O=C(Nc1ccc2c(c1)OCCO2)C1CCCN(c2ncccn2)C1` (centres undefined), the inhibition was -4.49%.

`COc1ccc(Cl)cc1N(CC(=O)N1CCCCC1)S(C)(=O)=O`: the inhibition was 1.46%.
